ClpP mod: qHTS Assay for Activators of ClpP | ATP-dependent Clp protease proteolytic subunit (Bacillus subtilis (strain 168)), P80244 | purified B. subtilis ClpP, FRET peptide cleavage, 20 min | Potency, µM (series often up to 57.5 µM), without a hit: top-dose activity change, negative = active | 1.9% of 340,000 active; active means well fitted falling curve with a large enough effect; inconclusive means small, poorly fitted or top-dose-only effect; inactive means no such curve, though single readings can be large or run the other way; further: the source files actives as falling curves though it sought activators and does not explain the sign; nearly all actives have a fitted effect of over 65% in size
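Purified B. subtilis ClpP, 10 microg/mL final in Tris/HCl pH8 with KCl, BSA, glycerol and Tween-20, cleaved an Abz/nitrotyrosine-quenched decapeptide. Fluorescence (ex 320, em 430) was read at 0 and 20 min at room temperature. Delta was normalized to 5.8 microM ADEP and DMSO/no-enzyme controls.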
TDP1 cell noCPT: qHTS for Inhibitors of human tyrosyl-DNA phosphodiesterase 1 (TDP1): qHTS in cells in absence of CPT | AID 686978, 2013 | Potency, µM (series often up to 46.2 µM), inactives show top-dose activity change, negative = growth inhibition, actives largely listed as inhibitors | DT40 Tdp1-/- hTDP1 cells, no CPT, ATP luminescence, 48 h | 15% of 420,000 active; further: on the % scale 0 is the no-effect control and ±100 the full control effect; nearly all actives have a fitted effect of over 55% in size
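No-CPT arm: Tdp1-/-;hTDP1 DT40 cells (400/well) plus compounds, incubated ≥48 hr at 37 °C. Readout CellTiter-Glo luminescence.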
TDP1 cell CPT: qHTS for Inhibitors of human tyrosyl-DNA phosphodiesterase 1 (TDP1): qHTS in cells in presence of CPT; chicken DT40 Tdp1-/-;hTDP1 cells + 20 nM CPT, ATP luminescence, 48 h; 12% of 420,000 active; Potency, µM (series often up to 46.2 µM), without a hit: top-dose activity change, negative = growth inhibition, most hits filed as inhibitors; AID 686979, 2013; further: on the % scale 0 is the no-effect control and ±100 the full control effect; nearly all actives have a fitted effect of over 55% in size
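Chicken DT40 Tdp1-/- cells complemented with human TDP1, 400 cells/well, exposed to compounds plus 20 nM camptothecin for at least 48 h at 37 C; viability read as ATP content by CellTiter-Glo luminescence.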
TDP1 block: qHTS Assay for Inhibitors of Tyrosyl-DNA Phosphodiesterase (TDP1); Tyrosyl-DNA phosphodiesterase 1 (Homo sapiens), Q9NUW8; recombinant TDP1, AlphaScreen DNA substrate cleavage; Potency, µM (highest dose often 130 µM), without a hit: top-dose activity change, negative = inhibition, usual class: inhibitors; 0.28% of 350,000 active; AID 485290, 2010; further: on the % scale 0 is the no-effect control and ±100 the full control effect; nearly all actives have a fitted effect of over 40% in size
Target sequence (Q9NUW8 whole entry, looked up): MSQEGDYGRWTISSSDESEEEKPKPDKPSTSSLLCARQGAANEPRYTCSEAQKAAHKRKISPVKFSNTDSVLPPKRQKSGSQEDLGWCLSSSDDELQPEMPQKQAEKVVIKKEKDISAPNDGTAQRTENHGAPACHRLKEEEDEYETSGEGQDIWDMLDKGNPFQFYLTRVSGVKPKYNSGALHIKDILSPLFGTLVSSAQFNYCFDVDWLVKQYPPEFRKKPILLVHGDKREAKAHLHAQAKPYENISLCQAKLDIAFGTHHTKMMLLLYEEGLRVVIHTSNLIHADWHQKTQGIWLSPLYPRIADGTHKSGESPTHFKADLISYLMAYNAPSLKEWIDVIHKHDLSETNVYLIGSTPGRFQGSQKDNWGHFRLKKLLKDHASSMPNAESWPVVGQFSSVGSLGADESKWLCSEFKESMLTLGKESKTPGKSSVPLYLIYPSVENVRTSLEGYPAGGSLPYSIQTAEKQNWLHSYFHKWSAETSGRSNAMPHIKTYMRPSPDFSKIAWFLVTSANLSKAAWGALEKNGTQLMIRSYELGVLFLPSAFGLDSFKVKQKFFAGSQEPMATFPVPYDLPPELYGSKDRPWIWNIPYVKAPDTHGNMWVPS
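Tdp1 1 nM final; 15 min RT w/ cpd; substrate 15 nM, 5 min; beads 10 ug/ml, 10 min; AlphaScreen read. Neg ctrl: no enzyme.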
Starred values were filed as active, the others as inactive; u = inconclusive; x = no result given; [ ] = remark or other dose. An excerpt weighted towards active compounds, which were near 17% of everything screened. Unless noted, the call rests on the fitted dose curve; in most records, active means well fitted curve in the direction sought with a large enough effect; inconclusive means small, poorly fitted or top-dose-only effect, or another doubt; inactive means no such curve, though single readings can be large; an effect the other way counts as inactive or inconclusive. Potency means the concentration at half of the fitted maximal effect.

SMILES	ClpP mod	TDP1 cell noCPT	TDP1 cell CPT	TDP1 block
C[C@H](CO)N1C[C@H](C)[C@@H](CN(C)S(=O)(=O)c2cccs2)Oc2c(NS(=O)(=O)c3ccccc3)cccc2C1=O	-1.6%	-10.5%	-17.4%	1.3%
CCCCN(C)C(=O)c1ccc(Nc2nc(C(N)Cc3ccc(C(F)(F)F)cc3)cs2)nc1 (stereo not drawn)	-13.0%	11.6µM*	8.2µM*	x
CC(C)CCN1C(=O)c2ccccc2CC1(C)C(=O)NC1CCC(C)CC1 (stereo not drawn)	0.3%	u	-9.7%	2.9%
CC(C)(C)c1cc[n+](C2=C([O-])c3ccccc3C(=O)/C2=N\S(=O)(=O)c2ccccc2)cc1	x	23.1µM*	u	3.7%
COc1ccccc1-c1nnc(C2CCN(S(=O)(=O)c3ccccc3[N+](=O)[O-])CC2)o1	-0.9%	-12.9%	u	2.3%
O=C(c1ccc(-c2nc3ccccc3s2)o1)N1CCN(c2ccccc2O)CC1	-2.8%	20.6µM*	23.1µM*	7.3%
Cn1nc(-c2ccccc2F)c2cc(C(=O)N3CCN(c4ccc(F)cc4)CC3)sc21	-13.2%	16.4µM*	u	2.3%
CCC(=O)c1ccc(N2CCCCC2)c(F)c1	-0.3%	16.3%	-2.3%	0.0%
CCOC(=O)Cc1c(C)nc2c(-c3ccccc3)c[nH]n2c1=O	15.8µM*	2.31µM*	18.4µM*	5.3%
COc1ccccc1-c1nnc(C2CCN(S(=O)(=O)c3ccc([N+](=O)[O-])cc3)CC2)o1	0.2%	u	u	2.3%
CCN1C(=O)[C@H]2[C@@H](c3ccc(-c4cccc(Cl)c4)c(OC)c3)N[C@@](CC(C)C)(C(=O)OC)[C@H]2C1=O	-7.6%	u	u	-3.4%
CNc1ncnc2c1ncn2[C@H]1CN(Cc2cccs2)C[C@@H](CO)O1	1.1%	1.0%	1.4%	x
Cc1ccc(C)c(NC(=S)c2ccccn2)c1	1.1%	18.4µM*	18.4µM*	5.4%
NC(=O)[C@H]1CC2(CC(c3cccc(NC(=O)CC(c4ccccc4)c4ccccc4)c3)=NO2)CN1C(=O)C(c1ccccc1)c1ccccc1 (stereo partly drawn)	-4.5%	u	18.4µM*	2.4%
COc1ccc(NC(=O)c2ccc(C(=O)c3ccccc3)o2)cc1	1.2%	2.06µM*	u	6.6%
CCOC(=O)N1CCC(NC(=O)c2cnn(-c3cccc(F)c3)c2-n2cccc2)CC1	0.7%	18.4µM*	u	-2.6%
COc1ccccc1-c1nc(SCC(=O)Nc2cc(C)on2)c2c(=O)n(C)c(=O)n(C)c2n1	-4.2%	-25.5%	-24.5%	3.0%
O=C(NNC(=O)c1cc2cc3ccccc3nc2s1)c1cccc(C(F)(F)F)c1	u	-16.7%	-21.7%	x
CO[C@H]1[C@H](NC(=O)c2ccco2)c2ccccc2C12CCN(Cc1cccn1-c1ccccn1)CC2	x	-4.0%	11.3%[9.04 µM]	x
CCOc1ccc(NC(=O)Cn2c(=O)n(Cc3ccco3)c(=O)c3ccc(C(=O)NC4CCCC4)cc32)cc1	-2.1%	-27.4%	u	0.0%
COc1cccc(CNC(=O)CSc2ncc3c(n2)-c2cc(Cl)ccc2N(C)S3(=O)=O)c1	-9.3%	u	20.6µM*	2.6%
COc1ccc(CCC2(C)NC(=O)N(C(C)C(=O)N3c4ccccc4CC3C)C2=O)cc1 (stereo not drawn)	-1.0%	u	-26.8%	-1.5%[56.1 µM]
CCCN(CC(=O)Nc1ccccc1C)C(=O)c1ccc(N2CCCC2=O)cc1	1.0%	0.0%	-6.9%	0.5%
O=C(CC1C(=O)OCC2CCCCN21)Nc1ccccc1C(F)(F)F (stereo not drawn)	x	-13.9%	2.2%	x
CSCc1cc(N2CCCC2)nc(-c2ccccc2)n1	x	u	8.0%	5.9%
SMILES	ClpP mod	TDP1 cell noCPT	TDP1 cell CPT	TDP1 block
Cc1nn2c(-c3cccc(NC(=O)c4ccco4)c3)nnc2c2ccccc12	-2.2%	20.6µM*	20.6µM*	1.0%
Cc1ncc2c(c1CNS(=O)(=O)N(C)C)CCN(C(=O)c1ccc(-c3ccc(F)cc3)cc1)C2	x	u	7.6%[9.04 µM]	x
CC(C)CC(N)c1csc(NC(=O)Nc2ccccc2Cc2ccccc2)n1 (stereo not drawn)	1.7%	11.6µM*	11.6µM*	x
O=C(CSc1ncnc2ccccc12)Nc1cc(S(=O)(=O)N2CCCCC2)ccc1Cl	-3.8%	25.9µM*	u	5.3%
C[C@H](NC(=O)C[C@@H]1C=C[C@@H](NC(=O)CN2CCOCC2)[C@@H](CO)O1)c1ccccc1	-0.8%	1.3%	-5.5%	x
COc1ccc(/C([O-])=C(/C(=S)Nc2ccc(C)c(C)c2)n2c[n+](C)c3ccccc32)cc1OC	-4.3%	u	29.1µM*	0.0%
Cc1cnc(C(=O)OCc2nc3ccsc3c(=O)[nH]2)cn1	-23.5%	0.5%	-1.2%	14.1µM*
